Measurements published in PubChem BioAssay (EPA / NIEHS).
Where a structure was tested more than once in an assay, its records may differ in their call. Calls of active or inactive are those of the source. How the source made its calls: active means hit-call score of the fitted dose curve at least 0.9, where 1 is the maximum; inactive means score below 0.9.

Key:
[1] = ATG_CRE_CIS: Attagene CIS-FACTORIAL HepG2 Assay for human cAMP Responsive Element (CRE) binding protein 3 (AID 2282926); conditions: HepG2 CRE cis-reporter, Attagene multiplexed mRNA; actives raise or lower the signal
Outline: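 HepG2 cells transiently transfected with cis-element-driven multiple reporter transcription units; CRE reporter mRNA measured 24 h after dosing by RT-PCR, 6-FAM labelling, HpaI digestion and capillary electrophoresis. Bidirectional fit versus DMSO baseline.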

[2] = biological target: CCAAT/enhancer-binding protein beta (Homo sapiens) (UniProt P17676); assay: ATG_C_EBP_CIS: Attagene CIS-FACTORIAL HepG2 Assay for human CCAAT/Enhancer Binding Protein (C/EBP) beta (AID 2282927); conditions: HepG2 Attagene cis-factorial transcription factor reporter; actives raise or lower the signal
Outline: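 Endogenous C/EBPb-driven reporter transcripts measured in transfected human HepG2 cells at 24 h via RT-PCR and capillary electrophoresis of labelled fragments. Activity fitted in both directions relative to DMSO baseline.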

[3] = ATG_CMV_CIS: Attagene CIS-FACTORIAL HepG2 Assay for human CMV (Internal Marker) (AID 2282928); conditions: HepG2 CMV promoter reporter, transcription factor profiling; actives raise or lower the signal;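 further: endpoint acts as a background internal control marker rather than a target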
Outline: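 Cell system: HepG2, transiently transfected multiple reporter units under cis promoters. Exposure: 24 h. Detection: RT-PCR, FAM labeling, HpaI digestion, capillary electrophoresis. Analysis: bidirectional, DMSO baseline.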

[4] = ATG_DR4_LXR_CIS: Attagene CIS-FACTORIAL HepG2 Assay for human Liver X Receptor (LXR), DR4 submotif (AID 2282929); conditions: HepG2 Attagene DR4 cis-reporter, mRNA transcription; actives raise or lower the signal
Outline: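 Measures endogenous transcription factor activity via a DR4-driven reporter transcript in human HepG2 cells. Compounds incubated 24 h; mRNA quantified by RT-PCR and capillary electrophoresis, analysed as gain or loss of signal versus DMSO.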

[5] = biological target: Aryl hydrocarbon receptor (Homo sapiens) (UniProt P35869); assay: ATG_Ahr_CIS: Attagene CIS-FACTORIAL HepG2 Assay for human Aryl Hydrocarbon Receptor (Ahr) (AID 2282930); conditions: HepG2 AhR cis-factorial reporter transcription; actives raise or lower the signal
Outline: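 Reporter mRNA levels, quantified by RT-PCR and fluorescent capillary electrophoresis, reflect endogenous AhR transcriptional activity in HepG2 cells carrying transfected cis-promoter reporter constructs. Readout at 24 h post-dose; gain or loss fitted against DMSO baseline.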

[6] = ATG_AP_1_CIS: Attagene CIS-FACTORIAL HepG2 Assay for human Activator Protein 1 (AP-1) (AID 2282931); conditions: HepG2 Attagene cis-factorial AP-1 reporter mRNA; actives raise or lower the signal
Outline: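 Bidirectional concentration-response fitting against DMSO controls. Underlying signal: reporter mRNA from cis-promoter constructs in transiently transfected HepG2, measured after 24 h by RT-PCR and capillary electrophoresis.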

[7] = ATG_AP_2_CIS: Attagene CIS-FACTORIAL HepG2 Assay for human Activator Protein 2 (AP-2) (AID 2282932); conditions: HepG2 AP-2 cis-reporter, Attagene transcription factor profiling; actives raise or lower the signal
Outline: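 Step one: transient transfection of HepG2 with reporter transcription units. Step two: 24 h chemical exposure. Step three: RNA extraction, RT-PCR, labelled fragment analysis by capillary electrophoresis; DMSO serves as baseline.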

[8] = ATG_BRE_CIS: Attagene CIS-FACTORIAL HepG2 Assay for human Bone Morphogenetic Protein (BMP) Response Element (BRE) (AID 2282933); conditions: HepG2 BMP response element reporter, Attagene transcription factor profiling; actives raise or lower the signal
Outline: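 Fluorescence-labelled reporter cDNA fragments, separated by capillary electrophoresis, gave the signal for this component of a 52-readout multiplex. HepG2 cells were transfected, exposed to chemicals for 24 h, and compared with DMSO using bidirectional fitting.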

[9] = biological target: Retinoic acid receptor alpha (Homo sapiens) (UniProt P10276); assay: ATG_DR5_RAR_CIS: Attagene CIS-FACTORIAL HepG2 Assay for human Retinoic Acid Receptor Alpha (RARE), DR5 submotif (AID 2282934); conditions: HepG2 Attagene cis-factorial RARE DR5 reporter, mRNA; actives raise or lower the signal;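 on AC50: reporter responds to endogenous RAR alpha beta and gamma in HepG2 not RARA alone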
Outline: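 Reporter transcripts from a DR5-regulated unit, measured via RT-PCR plus capillary electrophoresis, reflect endogenous RAR activity in transiently transfected human HepG2 liver cells. Exposure lasted 24 h; gain or loss of signal scored against DMSO.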

Measured: AC50

Retinoic acid receptor alpha (Homo sapiens), sequence (P10276 whole entry, looked up): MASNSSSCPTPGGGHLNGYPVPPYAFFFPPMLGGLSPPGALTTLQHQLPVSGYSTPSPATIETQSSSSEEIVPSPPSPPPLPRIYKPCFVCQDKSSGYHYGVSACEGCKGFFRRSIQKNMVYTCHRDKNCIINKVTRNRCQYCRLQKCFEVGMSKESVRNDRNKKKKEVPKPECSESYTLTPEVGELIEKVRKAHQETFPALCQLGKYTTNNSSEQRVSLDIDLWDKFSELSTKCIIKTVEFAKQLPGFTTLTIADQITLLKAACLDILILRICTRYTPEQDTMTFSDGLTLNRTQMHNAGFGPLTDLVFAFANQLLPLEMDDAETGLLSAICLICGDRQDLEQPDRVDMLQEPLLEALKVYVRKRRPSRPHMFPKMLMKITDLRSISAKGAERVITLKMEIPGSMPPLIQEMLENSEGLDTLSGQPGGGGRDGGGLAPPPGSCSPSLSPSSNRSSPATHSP
CCAAT/enhancer-binding protein beta (Homo sapiens), sequence (P17676 whole entry, looked up, the tested form may be a part): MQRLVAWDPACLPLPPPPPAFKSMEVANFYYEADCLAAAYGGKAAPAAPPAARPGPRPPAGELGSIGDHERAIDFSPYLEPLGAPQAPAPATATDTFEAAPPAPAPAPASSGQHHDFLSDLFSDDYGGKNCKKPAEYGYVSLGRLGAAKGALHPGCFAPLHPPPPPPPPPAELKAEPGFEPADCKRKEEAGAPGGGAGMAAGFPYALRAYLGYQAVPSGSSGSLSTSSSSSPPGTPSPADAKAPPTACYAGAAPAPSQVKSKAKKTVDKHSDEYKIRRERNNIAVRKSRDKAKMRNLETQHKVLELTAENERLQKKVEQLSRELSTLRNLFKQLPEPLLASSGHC
Aryl hydrocarbon receptor (Homo sapiens), sequence (P35869 whole entry, looked up): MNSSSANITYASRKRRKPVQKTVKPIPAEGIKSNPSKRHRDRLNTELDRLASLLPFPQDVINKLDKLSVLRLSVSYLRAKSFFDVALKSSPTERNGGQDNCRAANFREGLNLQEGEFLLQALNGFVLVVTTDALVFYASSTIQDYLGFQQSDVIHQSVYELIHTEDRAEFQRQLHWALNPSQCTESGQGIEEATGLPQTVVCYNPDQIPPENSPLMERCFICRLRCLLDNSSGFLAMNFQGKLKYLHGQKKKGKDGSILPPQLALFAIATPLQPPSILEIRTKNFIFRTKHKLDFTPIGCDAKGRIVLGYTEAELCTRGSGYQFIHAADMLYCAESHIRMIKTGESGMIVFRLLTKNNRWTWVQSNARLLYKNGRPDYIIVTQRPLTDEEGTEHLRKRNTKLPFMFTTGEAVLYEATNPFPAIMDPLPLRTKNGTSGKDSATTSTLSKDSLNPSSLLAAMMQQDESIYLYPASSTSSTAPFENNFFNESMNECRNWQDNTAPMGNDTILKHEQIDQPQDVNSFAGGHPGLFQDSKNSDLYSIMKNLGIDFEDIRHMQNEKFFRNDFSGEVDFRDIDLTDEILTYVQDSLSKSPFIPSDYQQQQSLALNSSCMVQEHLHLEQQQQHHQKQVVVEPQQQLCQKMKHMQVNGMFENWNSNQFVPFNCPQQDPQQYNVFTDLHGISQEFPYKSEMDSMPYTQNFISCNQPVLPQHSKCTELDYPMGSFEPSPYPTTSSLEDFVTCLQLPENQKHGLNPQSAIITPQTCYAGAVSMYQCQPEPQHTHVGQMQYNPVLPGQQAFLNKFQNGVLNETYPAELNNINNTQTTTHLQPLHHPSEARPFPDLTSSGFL

N#Cc1ccc(O)cc1
inactive: [1] | [2] | [3] | [4] | [5] | [6] | [7] | [8] | [9]

CCOP(=S)(OCC)SCSc1ccc(Cl)cc1
inactive: [1] | [2] | [3] | [4] | [5] | [6] | [7] | [8] | [9]

OCC(F)(F)OC(F)(F)C(F)(F)OC(F)(F)C(F)(F)OC(F)(F)CO
inactive: [2] | [3] | [4] | [5] | [6] | [7] | [8] | [9]
active: [1] 35.5 µM

O=[N+]([O-])c1cc(Cl)ccc1Cl
inactive: [1] | [2] | [3] | [4] | [5] | [6] | [7] | [8] | [9]

COC(=O)C(F)(F)C(F)(F)OC(F)(C(F)(F)F)C(F)(F)OC(F)=C(F)F (stereo not given)
inactive: [1] | [2] | [3] | [4] | [5] | [6] | [7] | [8] | [9]
active: [4] 20.2 µM | [6] 9.89 µM

O=S(=O)(F)C(F)(F)C(F)(F)C(F)(F)C(F)(F)C(F)(F)C(F)(F)C(F)(F)C(F)(F)F
inactive: [1] | [2] | [3] | [4] | [5] | [6] | [7] | [8] | [9]

ClC(Cl)=C(c1ccc(Cl)cc1)c1ccccc1Cl
inactive: [1] | [2] | [7] | [8]
active: [3] 36.5 µM | [4] 27.3 µM | [5] 27.2 µM | [6] 57.5 µM | [9] 27 µM

COP(=O)(O)OC
inactive: [1] | [2] | [3] | [4] | [5] | [6] | [7] | [8] | [9]

OCC(F)(F)OC(F)(F)C(F)(F)OC(F)(F)C(F)(F)OC(F)(F)F
inactive: [1] | [2] | [4] | [5] | [6] | [7] | [8] | [9]
active: [4] 80.8 µM

N#C/C=C/c1ccccc1
inactive: [1] | [3] | [4] | [5] | [6] | [7] | [8] | [9]

Oc1ccc(I)cc1
inactive: [1] | [2] | [4] | [5] | [6] | [7] | [8] | [9]

CC(=O)CCc1ccc2c(c1)OCO2
inactive: [1] | [4] | [5] | [6] | [7] | [8] | [9]

Cc1ccc2c(c1N)C(=O)c1ccccc1C2=O
active: [5] 4.15 µM | [6] 150 µM
inactive: [1] | [3] | [4] | [7] | [8] | [9]

FC(F)(F)C(F)(C(F)(F)F)C(F)(F)C(F)(F)CC1CO1 (stereo not given)
inactive: [1] | [3] | [4] | [5] | [6] | [7] | [8] | [9]

O=S(=O)(c1ccc(O)cc1)c1ccc(O)cc1
inactive: [1] | [3] | [4] | [5] | [6] | [7] | [8] | [9]

CCOP(=S)(OCC)SCn1nnc2ccccc2c1=O
inactive: [1] | [5] | [6] | [7] | [9]
active: [4] 64.7 µM | [8] 173 µM

CC(O)C#N (stereo not given)
inactive: [1] | [4] | [5] | [6] | [7] | [8] | [9]

O=C(O)C=CC(F)(C(F)(F)F)C(F)(F)F
inactive: [1] | [4] | [5] | [6] | [7] | [8] | [9]

CC(C)(C)N(NC(=O)c1ccc(Cl)cc1)C(=O)c1ccccc1
inactive: [1] | [3] | [4] | [5] | [6] | [7] | [8] | [9]

CCCCN(CC)C(=O)SCCC
inactive: [1] | [3] | [4] | [5] | [6] | [7] | [8] | [9]

NC(=O)C(F)(F)C(F)(F)F
inactive: [1] | [4] | [5] | [6] | [7] | [8] | [9]

CC(C)(C)c1ccccc1OP(=O)(Oc1ccccc1)Oc1ccccc1
inactive: [1] | [5] | [7] | [8] | [9]
active: [2] 14.8 µM | [4] 27.1 µM | [6] 116 µM

N#Cc1cc([N+](=O)[O-])ccc1N
active: [5] 2.51 µM
inactive: [1] | [2] | [4] | [6] | [7] | [8] | [9]
